In PubChem BioAssay AID1626 (SRMLSC, 2009) one finds inhibition data, which are given here for 99 compounds.

Usually inhibition stands for the relative decrease from the control value, in per cent.

About 2,000 (0.91%) of roughly 220,000 compounds were called active. Inconclusive results (about 2%) are left out. Cut-off read from the data, not from the text of the source: inconclusive = inhibition above about 80% without an active follow-up result; inactive = below that; test concentration not stated here. The list is a sample of the results. Entries with a potency or affinity are not part of this list.

The assay is described as follows: M. tuberculosis H37Rv growth inhibitors, H37Rv strain (AID 1626).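 Note: bacteria incubated seven days before Alamar blue readout; 0% = bacteria only wells and 100% = bacteria with antibiotic wells.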 Conditions: hits give high values, concentration not given here.
Take `O=C(NCc1ccccn1)/C(=N/O)c1ccccc1`: the inhibition is 1.57% (inactive).

`COc1ccc(N2C(=O)NC(NC(=O)c3cccnc3)(C(F)(F)F)C2=O)cc1` (centres undefined): the inhibition was -4.91% (inactive).

Take `Cc1nccc(-c2cc(-c3ccc(Cl)cc3Cl)no2)n1`: the inhibition was 0.59% (inactive).

As to `Cc1onc(-c2ccccc2)c1C(=O)NNC(=S)NC(=O)/C=C/c1cccs1`, the inhibition was 5.26% (inactive).

Consider `O=C(N/N=C/c1cc([N+](=O)[O-])ccc1O)C1CC1`, for which the inhibition is 9.15% (inactive).

Take `Cc1nn(-c2ccc(F)cc2)c2sc(C(=O)OC3CCOC3=O)cc12` (centres undefined): the inhibition was -1.05% (inactive).

Take `Cc1ccc(S(=O)(=O)Nc2ccc3c(c2)nc(C)n3C)cc1`: the inhibition was 2.7% (inactive).

On to `COc1ccc(/C=C2/CCc3ccccc3C2=O)cc1OC`, for which the inhibition was 5.56% (inactive).

In the case of `CNc1ccc(/C=C2\COc3ccccc3C2=O)cc1[N+](=O)[O-]`, the inhibition is 10.8% (inactive).

For `COc1cc(/C=C2/CC/C(=C/c3ccc(O)c(OC)c3)C2=O)ccc1O`, the inhibition is -0.8% (inactive).

In the case of `COc1ccc(/C=C2\Cc3ccccc3C2=O)cc1OC`, the inhibition is 4.06% (inactive).

As to `O=C1/C(=C/c2cccs2)COc2ccccc21`, the inhibition is 4.75% (inactive).

Take `COc1cc(/C=C2\COC/C(=C\c3cc(OC)c(OC)c(OC)c3)C2=O)cc(OC)c1OC`: the inhibition is 21.1% (inactive).

In the case of `CCC(C)NC(=O)CSc1nc2ccccc2c(=O)n1CCCC(=O)NCC1CCCO1` (centres undefined), the inhibition was -0.9% (inactive).

Turning to `Cc1nn(Cc2ccccc2)c(Cl)c1C(=O)OCC#N`, the inhibition was 2.96% (inactive).

With `Cc1cccc(NC(=O)CSc2ccc(C(N)=O)cc2[N+](=O)[O-])c1C`, the inhibition was -7.31% (inactive).

Consider `O=C(O)CCC(=O)Nc1ccccc1C(=O)NCc1ccco1`, for which the inhibition is -1.28% (inactive).

With `Cc1ccc(NC(=S)N/N=C2/CCCCc3ccccc32)cc1`, the inhibition is -0.29% (inactive).

In the case of `COc1ccc2nc(NC(=O)CSc3nnc(-c4ccoc4C)n3C)sc2c1`, the inhibition was 0.74% (inactive).

Consider `COCCOC(=O)c1c(NC(=O)CN2CCc3ccccc32)sc(C(N)=O)c1C`, for which the inhibition was 6.77% (inactive).

As for `CCn1cc(C(=O)O)c(=O)c2cnc(N3CCN(C(=S)Nc4ccccc4C(F)(F)F)CC3)nc21`, the inhibition was -8% (inactive).

Take `O=C(O)C(Cc1c[nH]c2ccccc12)N1Cc2ccccc2C1=O` (centres undefined): the inhibition is -8.14% (inactive).

For `CC(C)CNC(=O)NC1C(NC(=O)NCC(C)C)N(C)C(=O)N1C` (centres undefined), the inhibition was -2.11% (inactive).

As to `O=C(Nc1ccc(N2CCOCC2)cc1)c1cc2c(s1)CCCC2`, the inhibition is -7.27% (inactive).

On to `COc1ccc2nc(N=Nc3c(O)ccc4ccccc34)sc2c1`, for which the inhibition is 13.7% (inactive).

Regarding `COc1ccc2nc(/N=C\N(C)C)sc2c1`, the inhibition was 5.98% (inactive).

Regarding `CC(C)(C)C(=O)NNC(=O)c1cc2sccc2s1`, the inhibition is 13.2% (inactive).

Turning to `CCCS/C(N)=N/N=C/c1ccccc1O`, the inhibition is 4.15% (inactive).

With `CC(=O)c1ccccc1OCC(O)CN1CCN(CCN2C(=O)c3cccc4cccc(c34)C2=O)CC1` (centres undefined), the inhibition is 39.8% (inactive).

As to `CCOc1ccccc1C(=O)N1CCN(C(c2ccccc2)c2ccccc2)CC1`, the inhibition is 0.97% (inactive).

On to `CC1=CC(=O)N(c2ccc(C)cc2)C1c1ccc(Cl)cc1` (centres undefined), for which the inhibition was 11.2% (inactive).

`Cc1ccc2c(c1)c1c(n2CC(O)CNC2CCCC2)CCCC1` (centres undefined): the inhibition was 27.5% (inactive).

Regarding `Cc1ccc2c(c1)c1c(n2CC(O)CNC(C)(C)C)CCCC1` (centres undefined), the inhibition is 3.21% (inactive).

For `COc1ccc(OC)c(NC(=O)CCc2c[nH]c3ccccc23)c1`, the inhibition is 11.6% (inactive).

Turning to `CCSc1nnc(-c2ccc(OC)cc2)o1`, the inhibition was 10.5% (inactive).

In the case of `COc1ccc(Oc2ccc(NC(=O)c3ccccc3C)cc2)cc1`, the inhibition is 9.33% (inactive).

Turning to `COc1ccc(NC(=O)c2cc(Cl)ccc2Cl)c([N+](=O)[O-])c1`, the inhibition was 0.17% (inactive).

With `COc1ccc(-c2nnc(NC(=O)C(C)C)o2)cc1`, the inhibition is 28.3% (inactive).

Consider `Cc1ccccc1C(=O)Nc1nnc(-c2cccnc2)o1`, for which the inhibition was 20.8% (inactive).

Turning to `Cc1ccc(NC(=O)Nc2nnc(-c3ccccc3)o2)cc1`, the inhibition is 3.09% (inactive).

As to `Cc1ccccc1C(=O)Nc1nnc(-c2ccncc2)o1`, the inhibition was 1.04% (inactive).

Take `COc1ccc(-c2nnc(NC(=O)C3CC3)o2)cc1`: the inhibition is 14.1% (inactive).

Consider `O=C(N/N=C/c1ccc2c(c1)OCO2)c1cc(-c2ccccc2Cl)nc2ccccc12`, for which the inhibition is 4.7% (inactive).

Consider `CSc1ccc(/C=C/C(=O)OCC(=O)NC(C)C)cc1`, for which the inhibition is 0.59% (inactive).

As to `O=C(Nc1ccccc1)NC1CCN(Cc2ccccc2)CC1`, the inhibition was -1.63% (inactive).

For the compound `O=C(Cn1c(=O)n(CC2CCCO2)c(=O)c2ccccc21)c1ccccc1` (centres undefined), the inhibition is 1.39% (inactive).

For the compound `O=C(CCCSc1nc2sc3c(c2c(=O)[nH]1)CCC3)NCCO`, the inhibition is -2.38% (inactive).

Turning to `O=C(NNC(=O)c1cccnc1)Nc1ccc(Cl)c(Cl)c1`, the inhibition was -1.69% (inactive).

As for `C=CCn1c(SCn2nnc3ccccc3c2=O)nc2scc(-c3cccs3)c2c1=O`, the inhibition was -6.52% (inactive).

Take `COc1cc(CCC(O)CC(=O)CCc2ccccc2)ccc1O` (centres undefined): the inhibition was -13% (inactive).

Turning to `O=C(Nc1nn[nH]n1)c1cccc([N+](=O)[O-])c1`, the inhibition was 2.86% (inactive).

With `COc1ccc(-c2nnc(-c3ccc(OCC(C)C)cc3)o2)cc1`, the inhibition was -2.52% (inactive).

Regarding `O=C(Nc1nnc(-c2cccnc2)o1)c1cccc([N+](=O)[O-])c1`, the inhibition was 74.6% (inactive).

As for `CCOC(=O)CNC(=O)Nc1nnc(-c2ccc(OCC)cc2)o1`, the inhibition is -3.79% (inactive).

With `CC(C)(C)c1cc(NC(=O)COc2ccc(Br)cc2)n(-c2ccccc2)n1`, the inhibition was -8.73% (inactive).

Consider `COCCCNC(=O)c1ccc(-n2nc(C(F)(F)F)cc2-c2cccs2)cc1`, for which the inhibition is 2.29% (inactive).

For the compound `CC1=CC(c2ccc(Cl)cc2)n2nc(NS(=O)(=O)c3ccc(C)cc3)nc2N1` (centres undefined), the inhibition was -12.5% (inactive).

Turning to `CC1(C)CC(NC(=S)NC2CC2)CC(C)(C)N1`, the inhibition was -4.39% (inactive).

Regarding `O=C(CCCC(=O)OCC(=O)c1cccs1)Nc1ccc(F)cc1`, the inhibition is -9.65% (inactive).

Regarding `Cc1ccc(Oc2ccc(NC(=O)CCC(=O)OCC(=O)c3cccs3)cc2)cc1C`, the inhibition was -2.17% (inactive).

Consider `O=C(c1cccnc1)N1CCC(Oc2ccc(C(=O)N3CCCCO3)cc2)CC1`, for which the inhibition was 4.71% (inactive).

Turning to `COCCN(C(=S)Nc1ccc(C)cc1)C(C)c1cccnc1` (centres undefined), the inhibition is -5.81% (inactive).

Take `CCCCCCn1c(CN2CCN(C(=O)OCC)CC2)nc2c1c(=O)n(C)c(=O)n2C`: the inhibition was 6.21% (inactive).

`COc1ccc(OC(=O)c2cccnc2)cc1`: the inhibition is 0.67% (inactive).

In the case of `CCCCCCOC(=O)c1ccc(OC(=O)c2cccnc2)cc1`, the inhibition is 74.1% (inactive).

Turning to `CCCCCCCOC(=O)c1ccc(OC(=O)c2cccnc2)cc1`, the inhibition is 8.62% (inactive).

On to `CCOc1ccc(OC(=O)c2cccnc2)cc1`, for which the inhibition is 1.09% (inactive).

Turning to `CCCCOc1ccc(OC(=O)c2cccnc2)cc1`, the inhibition was 6.86% (inactive).

On to `O=C(Oc1ccc(Br)cc1)c1cncc(Br)c1`, for which the inhibition is -0.78% (inactive).

Turning to `O=C(Oc1cccc(Br)c1)c1cccnc1`, the inhibition was 13.2% (inactive).

For the compound `O=C(Oc1ccc([N+](=O)[O-])cc1)c1cncc(Br)c1`, the inhibition was 10.3% (inactive).

As to `Cc1cccc(NC(=O)c2sc(Cl)nc2-c2ccccc2)c1`, the inhibition was 8.83% (inactive).

Regarding `COc1cccc(CC2(CO)CCCN(Cc3ccc4c(c3)OCCO4)C2)c1` (centres undefined), the inhibition was 4.07% (inactive).

Regarding `Cc1nc2cc(Cl)c([N+](=O)[O-])cc2s1`, the inhibition is 7.87% (inactive).

`CC(C)Oc1ccc(CCc2nnc(SC(C)C(=O)O)n2-c2ccccc2)cc1` (centres undefined): the inhibition is 2.62% (inactive).

Regarding `CCc1ccccc1N1C[C@@]23C=C[C@@H](O2)C(C(=O)OCC(C)C)[C@H]3C1=O` (some centres undefined), the inhibition was -0.48% (inactive).

In the case of `CCCCn1nc2cc(C(=O)N(CC)c3ccc(OC)cc3)ccc2c1OCC`, the inhibition is 0.26% (inactive).

Turning to `CN(C)c1ccc(C(=S)N2CCN(c3ccc([N+](=O)[O-])cc3)CC2)cc1`, the inhibition was 9.45% (inactive).

For the compound `COc1cc(NS(=O)(=O)c2ccc(NC(C)=O)cc2)ncn1`, the inhibition is 6.36% (inactive).

As to `COc1cc(NS(=O)(=O)c2ccc(N)cc2)nc(OC)n1`, the inhibition was 14.8% (inactive).

With `O=C(CCC(=O)OCCCC(F)(F)C(F)(F)F)NC1CCCCC1`, the inhibition is -2.21% (inactive).

`COc1ccccc1NC(=O)c1[nH]c(C)c(C(C)=O)c1C`: the inhibition is -2.28% (inactive).

`Cc1nc(-c2ccccc2)sc1C1(C)CC(c2ccc([N+](=O)[O-])cc2)=NO1` (centres undefined): the inhibition is -6.22% (inactive).

With `Brc1ccccc1-c1nnc(SCc2nc3ccccc3s2)o1`, the inhibition was 36% (inactive).

As for `CCN(CC)S(=O)(=O)c1cccc(-c2nnc(SCc3nc4ccccc4s3)o2)c1`, the inhibition is 2.86% (inactive).

For the compound `COc1ccc(/C=C/C(=O)c2ccc(NC(=O)c3cccs3)cc2)cc1OC`, the inhibition was 5.93% (inactive).

In the case of `C/C(=N\NC(=O)CC(C)C)c1ccc(Cl)c(Cl)c1`, the inhibition is -0.71% (inactive).

Turning to `COc1ccc(CNCC(O)(c2ccccc2)c2ccc(Cl)cc2)cc1` (centres undefined), the inhibition was -0.19% (inactive).

In the case of `OC(CNCc1ccc(Cl)cc1)(c1ccccc1)c1ccc(F)cc1` (centres undefined), the inhibition is -2.55% (inactive).

Turning to `Cc1ccc(S(=O)(=O)Nc2c(C)nn(C)c2C)cc1`, the inhibition is -3.98% (inactive).

Turning to `Cc1cc(C)n(C(=O)CCC(=O)Nc2ccc(C)c(C)c2)n1`, the inhibition is -4.23% (inactive).

In the case of `Cc1[nH]c2ccccc2c1NC(=O)CN1CCN(c2cccc(C(F)(F)F)c2)CC1`, the inhibition is 8.35% (inactive).

For the compound `COc1ccc(-c2ncnc(C(F)(F)F)c2-c2csc(C)n2)c(O)c1`, the inhibition is -3.59% (inactive).

With `Nc1ccc(OCc2ccccc2)cc1`, the inhibition is 78.2% (inactive).

With `O=C(NCc1ccco1)c1ccc(COc2ccc(Cl)cc2)cc1`, the inhibition is 15.4% (inactive).

Regarding `Cc1sc2nc3n(c(=O)c2c1C)CCCS3`, the inhibition was -3% (inactive).

As to `O=c1c(C(c2ccc(Cl)cc2)c2c(O)nc3n(c2=O)CCCS3)c(O)nc2n1CCCS2`, the inhibition is -3.6% (inactive).

In the case of `N#Cc1c(-c2ccc(Cl)cc2)nc2n(c1=O)CCCS2`, the inhibition was -3.54% (inactive).

On to `O=c1c2ccccc2nc2n1CCCS2`, for which the inhibition is -15.7% (inactive).
